This passage reports composite z-score and z-score results from PubChem BioAssay.

Active and inactive are the calls of the source.

For experiment [1], the system named is Plasmodium falciparum Sir2 (PF13_0152, Sir2A). Briefly: Plasmodium falciparum Sir2A binding compounds – biochemical, small-molecule microarray, 635 nm fluorescence, primary screen (AID 1098).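 Also: score merges spot fluorescence intensity with its signal-to-noise ratio.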 Particulars: fluorescence 635 nm, higher = more signal.
The nature of experiment [2]: probe aDKK1 binding to arrayed compounds – biochemical, biotinylated probe, 635/667 nm fluorescence, primary screen (AID 1099).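 Also: score merges 667nm spot fluorescence with signal to noise across triplicate slides.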 Particulars: small-molecule microarray, higher = more signal.
A short description of experiment [3]: probe aCHRDL2 binding to arrayed compounds – biochemical, biotinylated probe, 635/667 nm fluorescence, primary screen (AID 1100). The following applies: small-molecule microarray, higher = more signal.
Experiment [4] in a line: change in splice reporter luminescence, either direction, cell-based, HEK293, spliceosome inhibition project, primary screen (AID 1101).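 Also: HEK293 cells carrying a splicing-competent luciferase reporter gene; test concentration not given here.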 Particulars: HEK293 splicing luciferase reporter, 24 h, higher = more signal, called active from +8 up or from −8 down. A general note: In a reporter assay the amount or activity of a reporter protein is the signal.
Experiment [5] deals with Fibroblast growth factor 10 (Homo sapiens) (UniProt O15520). Briefly: compounds binding fibroblast growth factor 10 – biochemical, small-molecule microarray, 635 nm fluorescence, primary screen (AID 1102). Particulars: FGF10 binding, fluorescence 635 nm, higher = more signal.
Experiment [6] concerns glycogen synthase kinase-3 (GSK3A per assay name; protocol says GSK3B). Briefly: compounds binding glycogen synthase kinase-3 – biochemical, small-molecule microarray, 635 nm fluorescence, GSK3A, primary screen (AID 1103). Also: the record names both GSK3A and GSK3B. The following applies: fluorescence 635 nm, higher = more signal.
For experiment [7], the target named is Epidermal growth factor receptor (Homo sapiens) (UniProt P00533). Briefly: compounds binding epidermal growth factor receptor – biochemical, small-molecule microarray, 635 nm fluorescence, primary screen (AID 1104).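 Also: score merges 667 nm emission intensity with spot signal to noise over triplicate slides.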 Particulars: EGFR binding, higher = more signal.
In experiment [8] the target is Follistatin-related protein 3 (Homo sapiens) (UniProt O95633). Briefly: compounds binding follistatin-related protein 3 – biochemical, small-molecule microarray, 635 nm fluorescence, primary screen (AID 1105).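 Also: score merges emission near 667 nm and signal to noise per printed spot across three slides.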 Particulars: FSTL3 binding, higher = more signal.
Experiment [9] addresses Dickkopf-related protein 1 (Homo sapiens) (UniProt O94907). Briefly: small molecules binding DKK1 protein – biochemical, small-molecule microarray, 635 nm fluorescence scan, primary screen (AID 1106).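 Also: score merges emission near 667 nm with signal to noise over three replicate slides.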 The following applies: higher = more signal.
In experiment [10] the test system is Inhibin beta A chain (activin A). Briefly: small molecules binding activin A – biochemical, small-molecule microarray, 635 nm fluorescence scan, primary screen (AID 1107).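 Also: mouse activin A protein probed at 4.33 µg/mL on printed slides; score merges bound-protein fluorescence near 667 nm with spot signal-to-noise.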 The following applies: INHBA, higher = more signal.
Experiment [11] deals with Human papillomavirus type 1a protein E7 (residues 44-93). Briefly: small molecules binding HPV E7 44-93 – biochemical, small-molecule microarray, residues 44-93, 635 nm fluorescence, primary screen (AID 1108).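 Also: E7 fragment applied at 1 µg/mL in TBST for 1 h at 4 C; score combines spot fluorescence with its signal to noise ratio.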 The following applies: fluorescence 635 nm, higher = more signal.
Experiment [12] can be described thus: hepatitis C replication reporter changes, two-sided – Huh7 cells, luciferase reporter, HCV replication inhibitor project, primary screen (AID 1109).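 Also: huh7 hepatoma cells harbouring a luciferase neomycin HCV replicon reporter; luciferase luminescence as measure of HCV replicon replication; test concentration not given here.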 Particulars: Huh7 HCV replicon luciferase reporter, 48 h; higher = more signal.
The target of experiment [13] is Left-right determination factor 2 (Homo sapiens) (UniProt O00292). Briefly: small molecules binding LEFTY2 protein – biochemical, small-molecule microarray, 635 nm fluorescence scan, primary screen (AID 1110). Particulars: higher = more signal.
Experiment [14] deals with Calmodulin-1 (Homo sapiens) (UniProt P0DP23). Briefly: small molecules binding calmodulin-1 with EGTA – biochemical, small-molecule microarray, Cy5-labelled CALM1, profiling panel (AID 1111).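 Also: labelled calmodulin applied in Tris saline Tween buffer holding calcium plus EGTA and DTT.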 Particulars: Cy5-CALM1 binding fluorescence, higher = more signal.
The target is the same in experiment [15]. Briefly: small molecules binding Ca-loaded calmodulin-1 – biochemical, small-molecule microarray, Cy5-labelled CALM1, plus calcium, artefact control for SMM control-protein annotation, profiling panel (AID 1112).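 Also: score merges spot fluorescence with signal to noise from triplicate slides.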 Particulars: Cy5-CALM1 binding fluorescence, higher = more signal.
A short description of experiment [16]: probe aWnt5a binding to arrayed compounds – biochemical, biotinylated probe, 635/667 nm fluorescence, primary screen (AID 1113).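 Also: score merges 667 nm fluorescence intensity with signal-to-noise per printed feature.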 Particulars: small-molecule microarray, higher = more signal.
Experiment [17] can be described thus: probe aShh binding to arrayed compounds – biochemical, biotinylated probe, 635/667 nm fluorescence, primary screen (AID 1114).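 Also: probe is biotin-labelled aShh protein from a stem cell growth factor screen; measures binding of labelled protein to compounds printed on the slide; score merges feature fluorescence at 667 nm with signal-to-noise.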 The following applies: small-molecule microarray, higher = more signal.
A short description of experiment [18]: probe aNog binding to arrayed compounds – biochemical, biotinylated probe, 635/667 nm fluorescence, primary screen (AID 1115).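 Also: probe is biotinylated aNog protein used at 0.15 µg/mL for 1 h at 4 C; z-score combines 667 nm fluorescence of each spot with its signal to noise.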 Particulars: small-molecule microarray, higher = more signal.
In experiment [19] the target is Torsin-1A-interacting protein 1 (Homo sapiens) (UniProt Q5JTV8). Briefly: compound microarray binding of lysate hLAP1 – cell lysate, small-molecule microarray, COS7 lysate, 635/667 nm fluorescence, primary screen (AID 1116). Particulars: 635 nm fluorescence, higher = more signal.
Experiment [20] concerns the target Alpha-bungarotoxin (Bungarus multicinctus) (UniProt P60615). Briefly: compounds binding labelled alpha-BTX control protein – biochemical, small-molecule microarray, Alexa647 label, 635/667 nm fluorescence, artefact control for SMM control protein annotation, profiling panel (AID 1117). The following applies: alpha-BTX-A647 binding fluorescence, higher = more signal.

Sequence of Dickkopf-related protein 1 (Homo sapiens) (O94907 whole entry, looked up): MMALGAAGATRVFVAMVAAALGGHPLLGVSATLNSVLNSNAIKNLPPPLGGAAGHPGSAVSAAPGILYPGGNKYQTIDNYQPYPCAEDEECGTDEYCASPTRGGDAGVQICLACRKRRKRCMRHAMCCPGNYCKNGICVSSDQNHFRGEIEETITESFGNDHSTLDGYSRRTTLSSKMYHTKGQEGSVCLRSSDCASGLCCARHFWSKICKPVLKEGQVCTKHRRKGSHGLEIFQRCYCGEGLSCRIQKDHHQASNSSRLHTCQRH
Sequence of Follistatin-related protein 3 (Homo sapiens) (O95633 whole entry, looked up): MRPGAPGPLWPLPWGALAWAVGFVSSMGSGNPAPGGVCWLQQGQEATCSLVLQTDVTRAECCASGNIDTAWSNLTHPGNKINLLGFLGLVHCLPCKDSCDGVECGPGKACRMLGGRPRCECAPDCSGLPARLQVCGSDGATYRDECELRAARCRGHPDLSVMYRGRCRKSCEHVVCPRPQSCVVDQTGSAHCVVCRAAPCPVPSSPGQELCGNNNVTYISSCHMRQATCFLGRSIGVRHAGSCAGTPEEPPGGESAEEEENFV
Sequence of Fibroblast growth factor 10 (Homo sapiens) (O15520 whole entry, looked up): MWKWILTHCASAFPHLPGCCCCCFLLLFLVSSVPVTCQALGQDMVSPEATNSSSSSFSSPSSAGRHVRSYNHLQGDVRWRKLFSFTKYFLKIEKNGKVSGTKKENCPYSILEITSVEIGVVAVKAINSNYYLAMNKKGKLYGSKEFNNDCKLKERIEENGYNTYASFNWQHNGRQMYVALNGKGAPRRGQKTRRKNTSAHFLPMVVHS
Sequence of Left-right determination factor 2 (Homo sapiens) (O00292 whole entry, looked up): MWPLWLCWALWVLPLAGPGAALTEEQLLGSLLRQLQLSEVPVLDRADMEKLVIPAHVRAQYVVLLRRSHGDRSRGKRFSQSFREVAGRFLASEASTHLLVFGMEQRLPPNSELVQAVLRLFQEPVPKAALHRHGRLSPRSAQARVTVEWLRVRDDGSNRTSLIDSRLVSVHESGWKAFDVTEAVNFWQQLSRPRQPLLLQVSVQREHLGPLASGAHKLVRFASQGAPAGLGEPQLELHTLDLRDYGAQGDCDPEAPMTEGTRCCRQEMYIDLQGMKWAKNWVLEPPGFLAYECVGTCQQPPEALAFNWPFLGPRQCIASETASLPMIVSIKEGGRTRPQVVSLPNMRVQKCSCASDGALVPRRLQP
Sequence of Alpha-bungarotoxin (Bungarus multicinctus) (P60615 whole entry, looked up): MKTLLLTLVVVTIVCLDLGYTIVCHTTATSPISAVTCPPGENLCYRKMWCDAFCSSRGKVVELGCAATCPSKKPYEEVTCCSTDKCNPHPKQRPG
Sequence of Torsin-1A-interacting protein 1 (Homo sapiens) (Q5JTV8 whole entry, looked up): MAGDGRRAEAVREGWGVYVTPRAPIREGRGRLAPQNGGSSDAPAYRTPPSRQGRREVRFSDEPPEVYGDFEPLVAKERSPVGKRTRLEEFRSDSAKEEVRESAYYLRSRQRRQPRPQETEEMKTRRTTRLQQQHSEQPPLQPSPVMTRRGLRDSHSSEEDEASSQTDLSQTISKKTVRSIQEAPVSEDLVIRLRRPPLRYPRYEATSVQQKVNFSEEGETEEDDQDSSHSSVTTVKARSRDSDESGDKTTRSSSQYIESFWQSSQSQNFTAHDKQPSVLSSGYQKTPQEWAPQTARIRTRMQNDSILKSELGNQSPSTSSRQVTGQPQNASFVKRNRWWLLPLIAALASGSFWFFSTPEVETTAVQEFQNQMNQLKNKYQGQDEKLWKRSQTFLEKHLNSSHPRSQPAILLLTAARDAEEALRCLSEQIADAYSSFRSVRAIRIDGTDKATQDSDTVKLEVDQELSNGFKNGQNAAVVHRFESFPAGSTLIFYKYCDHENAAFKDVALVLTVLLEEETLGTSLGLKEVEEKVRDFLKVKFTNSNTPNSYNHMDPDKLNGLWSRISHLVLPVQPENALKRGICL
Sequence of Epidermal growth factor receptor (Homo sapiens) (P00533 whole entry, looked up): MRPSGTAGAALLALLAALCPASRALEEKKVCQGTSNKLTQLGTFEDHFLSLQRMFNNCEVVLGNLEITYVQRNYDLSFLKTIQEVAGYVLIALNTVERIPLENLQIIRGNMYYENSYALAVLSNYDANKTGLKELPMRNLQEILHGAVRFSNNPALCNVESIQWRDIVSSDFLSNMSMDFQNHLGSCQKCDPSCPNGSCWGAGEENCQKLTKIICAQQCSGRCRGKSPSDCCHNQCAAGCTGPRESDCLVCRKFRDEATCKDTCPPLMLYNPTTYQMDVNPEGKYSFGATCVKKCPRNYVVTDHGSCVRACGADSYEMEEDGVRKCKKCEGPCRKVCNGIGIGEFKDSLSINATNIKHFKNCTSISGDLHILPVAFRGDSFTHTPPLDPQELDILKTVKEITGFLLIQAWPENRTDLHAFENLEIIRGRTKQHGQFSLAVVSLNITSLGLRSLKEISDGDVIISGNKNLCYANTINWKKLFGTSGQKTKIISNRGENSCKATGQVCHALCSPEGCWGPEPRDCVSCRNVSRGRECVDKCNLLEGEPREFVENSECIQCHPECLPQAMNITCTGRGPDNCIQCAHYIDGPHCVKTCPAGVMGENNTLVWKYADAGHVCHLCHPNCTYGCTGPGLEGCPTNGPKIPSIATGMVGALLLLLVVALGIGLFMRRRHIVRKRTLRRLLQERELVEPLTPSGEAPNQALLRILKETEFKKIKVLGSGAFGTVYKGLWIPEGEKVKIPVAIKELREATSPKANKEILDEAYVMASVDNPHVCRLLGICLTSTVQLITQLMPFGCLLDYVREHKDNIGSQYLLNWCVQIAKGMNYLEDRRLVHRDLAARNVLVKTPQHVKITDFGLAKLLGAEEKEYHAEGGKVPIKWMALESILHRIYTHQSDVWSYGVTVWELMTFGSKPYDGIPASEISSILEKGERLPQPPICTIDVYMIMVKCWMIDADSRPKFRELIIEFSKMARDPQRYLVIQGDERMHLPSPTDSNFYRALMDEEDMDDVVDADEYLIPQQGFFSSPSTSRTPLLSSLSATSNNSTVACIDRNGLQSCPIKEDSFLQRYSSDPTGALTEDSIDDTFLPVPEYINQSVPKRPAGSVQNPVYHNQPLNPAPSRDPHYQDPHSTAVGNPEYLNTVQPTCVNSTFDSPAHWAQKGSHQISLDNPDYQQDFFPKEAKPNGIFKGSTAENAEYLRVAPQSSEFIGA

With `CC(C)[Si]1(C(C)C)O[C@@H](c2ccccc2)c2cc(C3CC3)nc(-c3ccc(Oc4ccccc4)cc3)c21`, the composite z-score in [1] was -1.25; in [2], -0.105; in experiment [3], -0.037; in experiment [5], -0.318; in experiment [6], -0.343; in experiment [7], -0.0891. For the same molecule, the composite z-score in [8] is -0.489; in experiment [9], -0.159; in experiment [10], 0.513; in experiment [11], -0.266; in experiment [13], -0.436; in [14], -0.395. Besides, the composite z-score in experiment [15] is 0.89; in experiment [16], -0.0758; in [17], -0.214; in [18], -0.158; in experiment [19] it was 0.0613; in [20] it was -0.789. Further, the z-score in experiment [4] was -0.961 (inactive); in [12], -0.176.
For the molecule `O=C1C2C=CC(C(O)C#Cc3ccccc3)N(Nc3ccccc3)C2C(=O)N1c1ccccc1` (stereo not given), the composite z-score in experiment [1] was 1.66; in experiment [2], -0.0212; in experiment [3], 0.498; in experiment [5], -0.102; in experiment [6], -0.208; in experiment [7], -0.512. Also, the composite z-score in experiment [8] was -0.445; in experiment [9], -0.572; in [10], 0.687; in experiment [11], -0.369; in experiment [13], -0.365; in experiment [14], 0.482. The composite z-score was 0.373 in experiment [15]; -0.096 in experiment [16]; -0.16 in experiment [17]; 0.839 in experiment [18]; 0.945 in experiment [19]; 0.472 in [20]. The z-score in experiment [4] was 0.287 (inactive); in experiment [12] it was -0.049.
On to `C=CC[C@]1(C(=O)O)N=C(c2ccc(OCCCO)cc2)O[C@H]1c1ccccc1`, for which the composite z-score in experiment [1] is 1.43; in experiment [2], 0.518; in experiment [3] it was 0.838; in [5], -0.0023; in experiment [6] it was -0.517; in experiment [7], -1.13. Also, the composite z-score was -1.02 in experiment [8]; -0.968 in experiment [9]; 0.654 in experiment [10]; -0.726 in experiment [11]; -0.764 in [13]; 1.21 in experiment [14]. Moreover, the composite z-score in experiment [15] is 0.994; in experiment [16], -0.124; in experiment [17], 0.216; in [18], 0.448; in experiment [19], 0.498; in [20] it was 0.378. In addition, the z-score in [4] was -0.893 (inactive); in experiment [12] it was -0.138.
Take `CCCN1C(=O)[C@@]2(CCS(=O)(=O)c3ccccc3)N=C(c3ccc(OCCCO)cc3)O[C@H]2c2ccccc21`: the composite z-score amounted to 0.915 in [1]; 0.164 in [2]; 0.827 in experiment [3]; 0.736 in experiment [5]; 1.31 in [6]; 0.279 in [7]. The composite z-score in experiment [8] was determined as 0.998; in [9], 0.503; in [10] it was 0.96; in [11], 1.45; in [13] it was 0.224; in [14] it was 0.248. Also, the composite z-score in [15] is -0.598; in experiment [16], -0.0721; in [17], -0.0234; in [18], -0.269; in experiment [19], 0.307; in experiment [20], 1.01. Also, the z-score is 0.597 (inactive) in [4] and -2.08 in experiment [12].
For the molecule `COCCOC(=O)N1C(=O)[C@@]2(c3cc(C#CCC(C(=O)OC)C(=O)OC)ccc31)[C@H](c1ccccc1OCCO)N1[C@H](c3ccccc3)[C@H](c3ccccc3)OC(=O)[C@H]1[C@@H]2C(=O)N1CCCCCCC1`, the composite z-score in [1] worked out at 0.853; in [2], 1.97; in experiment [3], 1.42; in [5], 0.834; in experiment [6] it was 1.29; in [7], 0.852. In addition, the composite z-score in experiment [8] came to 1.56; in [9], 1.4; in experiment [10], 1.61; in [11], 1.39; in experiment [13], 1.24; in experiment [14], 2.17. In addition, the composite z-score was found to be 1.49 in experiment [15]; 0.697 in experiment [16]; 0.626 in experiment [17]; 2.62 in [18]; 1.31 in experiment [19]; 2 in experiment [20]. Further, the z-score in [4] was -0.247 (inactive); in experiment [12] it was -2.05.
Turning to `Cc1ccc(S[C@]2(C(=O)NC(C)C)CC(=O)N(Cc3cc(C(F)(F)F)cc(C(F)(F)F)c3)[C@@H]2c2ccc(CO)cc2I)cc1`, the composite z-score in experiment [1] was -0.602; in experiment [2] it was 0.0628; in experiment [3], 0.892; in experiment [5], -0.816; in experiment [6], -0.504; in experiment [7], -1.36. For the same molecule, the composite z-score in [8] was -0.923; in [9], -1.27; in experiment [10], -0.748; in [11], 0.785; in experiment [13] it was -0.832; in [14], -0.502. For the same molecule, the composite z-score in [15] was -0.384; in experiment [16] it was -0.132; in experiment [17], 0.0815; in [18], -0.036; in experiment [19] it was -0.596; in [20], 0.57. The z-score in [4] is -0.181 (inactive); in experiment [12], -0.563.
